Records with an inconclusive call do not appear. Active and inactive are the calls of the source. Unless noted, calls come from the whole dose curve; as a rule, active = well fitted curve in the direction sought with a large enough effect in the repeat runs; inconclusive = weak or mixed curves; inactive = no such curve, though single readings can be large; an effect the other way counts as inactive or inconclusive.
Experiments:
[1] = qHTS assay to identify small molecule antagonists of the constitutive androstane receptor (CAR) signaling pathway - cell viability counter screen (AID 1224837); note: nearly all actives have a fitted effect of over 45% in size
Summary of the method: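 Using CellTiter-Fluor, viability is scored in HepG2 cells stably carrying hCAR and a 2.2kb CYP2B6 reporter after 23 hr compound exposure across 15 concentrations, with CITCO present at 50 nM.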

[2] = molecular target: Nuclear receptor subfamily 1 group I member 3 (Homo sapiens) (UniProt Q14994); assay: qHTS assay to identify small molecule antagonists of the constitutive androstane receptor (CAR) signaling pathway (AID 1224838);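 note: HepG2 cells stably expressing hCAR with CYP2B6 luciferase reporter stimulated by CITCO; nearly all actives have a fitted effect of over 40% in size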
Nuclear receptor subfamily 1 group I member 3 (Homo sapiens), sequence (Q14994 whole entry, looked up): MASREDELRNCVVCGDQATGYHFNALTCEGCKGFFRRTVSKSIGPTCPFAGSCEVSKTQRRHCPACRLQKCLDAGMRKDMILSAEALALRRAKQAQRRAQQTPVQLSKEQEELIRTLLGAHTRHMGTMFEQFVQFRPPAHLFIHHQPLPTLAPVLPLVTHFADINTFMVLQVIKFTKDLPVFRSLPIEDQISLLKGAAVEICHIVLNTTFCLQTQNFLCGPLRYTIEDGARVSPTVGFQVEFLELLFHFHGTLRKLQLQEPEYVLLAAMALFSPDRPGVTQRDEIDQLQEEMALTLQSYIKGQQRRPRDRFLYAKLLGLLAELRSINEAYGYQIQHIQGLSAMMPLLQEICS
Summary of the method: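 Reporter luminescence was quantified after 24 h exposure of hCAR/CYP2B6-2.2kb double-stable HepG2 cells to compounds at 15 concentrations in the presence of 50 nM CITCO final.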

[3] = molecular target: Nuclear receptor subfamily 1 group I member 3 (Homo sapiens) (UniProt Q14994); assay: qHTS assay to identify small molecule agonists of the constitutive androstane receptor (CAR) signaling pathway (AID 1224839);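 note: HepG2 cells stably carrying human CAR and a CYP2B6 luciferase reporter; nearly all actives have a fitted effect of over 15% in size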
Summary of the method: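 Luminescence read-out (ONE-Glo, 30 min, room temperature) from double-stable HepG2-CYP2B6-hCAR cells exposed 24 h to 15-point compound series in presence of 0.75 uM PK11195 final.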

[4] = qHTS assay to identify small molecule antagonists of the estrogen related receptor signaling pathway with the pleiotropic PPARgamma coactivator (PGC) from Tox21 10K library - cell viability counter screen (AID 1224840; active = well fitted cell-killing curve with a large enough effect in the repeat runs, not every such curve was filed as active; note: nearly all actives have a fitted effect of over 40% in size)
Summary of the method: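 Here the PGC/ERR cells serve as a cytotoxicity control: they are exposed to compounds for 17.5 hours at 37 C, and live-cell signal is quantified using CellTiter-Fluor fluorescence.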

[5] = molecular target: Thyrotropin receptor (Homo sapiens) (UniProt P16473); assay: qHTS assay to identify small molecule agonists of the thyroid stimulating hormone receptor (TSHR) signaling pathway (AID 1224843; calls by dose curve; note: nearly all actives have a fitted effect of over 45% in size)
Thyrotropin receptor (Homo sapiens), sequence (P16473 whole entry, looked up): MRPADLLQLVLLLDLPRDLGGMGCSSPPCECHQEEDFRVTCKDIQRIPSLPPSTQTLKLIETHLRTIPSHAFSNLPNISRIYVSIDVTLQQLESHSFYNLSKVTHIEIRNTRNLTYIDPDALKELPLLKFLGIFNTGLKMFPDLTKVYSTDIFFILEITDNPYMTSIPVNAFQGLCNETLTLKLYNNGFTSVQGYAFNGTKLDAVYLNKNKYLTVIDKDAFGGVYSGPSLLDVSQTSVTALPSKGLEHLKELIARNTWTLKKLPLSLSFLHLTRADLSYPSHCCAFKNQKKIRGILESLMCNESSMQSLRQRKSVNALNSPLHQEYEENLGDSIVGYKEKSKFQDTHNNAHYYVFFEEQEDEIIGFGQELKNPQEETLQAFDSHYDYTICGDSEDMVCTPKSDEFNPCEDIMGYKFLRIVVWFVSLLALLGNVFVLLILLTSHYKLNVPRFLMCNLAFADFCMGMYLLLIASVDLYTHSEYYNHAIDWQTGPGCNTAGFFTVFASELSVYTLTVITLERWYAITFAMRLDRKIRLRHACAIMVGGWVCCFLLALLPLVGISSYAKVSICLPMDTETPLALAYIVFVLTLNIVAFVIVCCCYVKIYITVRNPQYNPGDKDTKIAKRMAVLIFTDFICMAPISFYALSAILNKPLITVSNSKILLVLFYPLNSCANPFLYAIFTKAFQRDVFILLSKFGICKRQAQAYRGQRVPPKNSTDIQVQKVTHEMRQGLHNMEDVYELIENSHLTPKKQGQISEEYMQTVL
Summary of the method: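 TSHR-HEK293 cells in agonist mode, 30 min room-temperature step, then cAMP measured by competitive HTRF (cAMP-d2 with anti-cAMP cryptate) after 1 h at room temperature. Tested at 15 concentrations in triplicate.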

[6] = qHTS assay to identify small molecule agonists of the hypoxia (HIF-1) signaling pathway - cell viability counter screen (AID 1224844; calls by dose curve; note: nearly all actives have a fitted effect of over 50% in size)
Summary of the method: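 Multiplexed with the HRE beta-lactamase assay, this viability read used CellTiter-Glo luminescence (30 min, RT) on HRE-bla ME-180 cells treated 17 hrs with compounds in 0.5% dialyzed FBS medium.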

[7] = qHTS assay to identify small molecule agonists of H2AX (AID 1224845; active = well fitted activation curve with a large enough effect in the signal ratio in the repeat runs, not every such curve was filed as active; the % refers to the signal ratio)
Summary of the method: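 Wild-type CHO-K1 cells, plated overnight, exposed 3hr at 37C to 15 concentrations (0.76% DMSO final). Lysed, then HTRF anti-pH2AX (S139) cryptate and anti-H2AX-d2 antibodies, 24 hr room temperature; 665/620 nm emission read.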

[8] = qHTS assay to identify small molecule agonists of the hypoxia (HIF-1) signaling pathway (AID 1224846; active = well fitted activation curve with a large enough effect in the signal ratio in the repeat runs, not every such curve was filed as active; the % refers to the signal ratio)
Summary of the method: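 Hypoxia-pathway activation was scored as increased beta-lactamase from an HRE-controlled reporter in ME-180 cells; plated at 2,000 cells per well with 0.5% dialyzed FBS, they were exposed 17 hrs to compounds and then given CCF4-AM.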

[9] = qHTS assay to identify small molecule agonists of H2AX - cell viability counter screen (AID 1224847; calls by dose curve; note: top concentration of the series differs between compounds; nearly all actives have a fitted effect of over 30% in size)
Summary of the method: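 CHO-K1 wt, 1000 cells/well, o/n 37C; cpds 15 conc, 3 h 37C, 0.76% DMSO; CellTiter-Glo, 30 min RT, luminescence.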

[10] = qHTS RealTime-Glo MT Cell Viability Assay in HepG2 cells - 24 hour (AID 1224867); note: nearly all actives have a fitted effect of over 50% in size
Summary of the method: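 HepG2 cells (600/well) were dispensed with RealTime-Glo reagents, incubated 5 h at 37 °C, then treated with compounds in DMSO for up to 40 h. Nonlytic NanoLuc luminescence reflecting viable cells was read at each stated time point.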

[11] = qHTS RealTime-Glo MT Cell Viability Assay in HEK293 cells - 32 hour (AID 1224868); note: top concentration of the series differs between compounds; nearly all actives have a fitted effect of over 50% in size
Summary of the method: (§1)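 HEK293 cells seeded with NanoLuc/prosubstrate reagent, rested 5 h at 37 C, then dosed and kept at 37 C up to 40 h. Nonlytic real-time luminescence from viable cells read at 0, 8, 16, 24, 32 and 40 h.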

[12] = A CellTox Green Cytotoxicity Assay to monitor cytotoxicity in HEK293 cells - 0 hour (AID 1224869); note: nearly all actives have a fitted effect of over 50% in size
Summary of the method: (§2)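 Seeding of HEK293 cells together with cytotoxicity dye preceded a 5 h incubation at 37 C/5% CO2. Test compounds in DMSO were then added and fluorescence monitored across 40 h.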

[13] = qHTS RealTime-Glo MT Cell Viability Assay in HepG2 cells - 40 hour (AID 1224870); note: nearly all actives have a fitted effect of over 50% in size
Summary of the method: (§3)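 HepG2 cells (600/well) mixed with RealTime-Glo MT reagent, settled 5 h at 37 C/5% CO2 before compound addition. Nonlytic NanoLuc luminescence from viable-cell prosubstrate reduction read repeatedly during 40 h treatment at 37 C.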

[14] = A CellTox Green Cytotoxicity Assay to monitor cytotoxicity in HEK293 cells - 40 hour (AID 1224871); note: nearly all actives have a fitted effect of over 45% in size
Summary of the method: as §2

[15] = qHTS RealTime-Glo MT Cell Viability Assay in HEK293 cells - 16 hour (AID 1224872)
Summary of the method: as §1

[16] = qHTS RealTime-Glo MT Cell Viability Assay in HepG2 cells - 8 hour (AID 1224873); note: nearly all actives have a fitted effect of over 55% in size
Summary of the method: as §3

[17] = qHTS assay to identify small molecule antagonists of the estrogen related receptor signaling pathway with the pleiotropic PPARgamma coactivator (PGC) from Tox21 10K library (AID 1224841; call rule not given here)
Summary of the method: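 Each well held 2,000 PGC/ERR cells, pre-incubated six hours (37 C, 5% CO2). Test substances in DMSO were added by pin tool and left for 18 h at 37 C before luciferase detection by One-Glo.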

[18] = qHTS assay to identify small molecule agonists of the estrogen related receptor signaling pathway with the pleiotropic PPARgamma coactivator (PGC) from Tox21 10K library (AID 1224842); note: nearly all actives have a fitted effect of over 15% in size
Summary of the method: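 PGC/ERR reporter cell line, 2,000 cells per well, incubated 6 h at 37 C before 23 nL compound in DMSO was added. After 18 h at 37 C, One-Glo luminescence read following 30 min at room temperature.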

[19] = qHTS assay to identify small molecule antagonists of the estrogen related receptor (ERR) signaling pathway from Tox21 library (AID 1224848); note: nearly all actives have a fitted effect of over 50% in size
Summary of the method: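 ERR reporter cell line (from NTP) seeded 2,000 cells/well, rested 6 h at 37 C/5% CO2, then pin-dosed with compounds in DMSO. After 18 h at 37 C, ONE-Glo added; luminescence read after 30 min at room temperature.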

[20] = qHTS assay to identify small molecule agonists of the estrogen related receptor (ERR) signaling pathway from Tox21 library (AID 1224849; calls by dose curve; note: nearly all actives have a fitted effect of over 15% in size); conditions: ERR reporter cell line, ONE-Glo luciferase, 18 h
Summary of the method: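 Six hours post-seeding at 37 C/5% CO2, ERR cells receive DMSO-solubilised compounds; after 18 h at 37 C, ONE-Glo reagent is applied and luminescence recorded.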
% is set by controls: 0 for no effect and ±100 for the full control effect.

CCN(CC)CCO
inactive: Potency [1] | Potency [2] | Potency [3] | Potency [4] | Potency [5] | Potency [6] | Potency [7] | outcome [8] | Potency [9] | outcome [10] | Potency [11] | Potency [12] | outcome [13] | Potency [14] | outcome [15] | outcome [16]

Cc1[nH]c(=O)n(C(C)(C)C)c(=O)c1Cl
inactive: Potency [1] | Potency [2] | Potency [3] | Potency [4] | Potency [5] | Potency [6] | Potency [7] | outcome [8] | Potency [9] | outcome [10] | Potency [11] | Potency [12] | outcome [13] | Potency [14] | outcome [15] | outcome [16]

CN(C)[C@@H]1C(=O)C(C(N)=O)=C(O)[C@@]2(O)C(=O)C3=C(O)c4c(O)cccc4[C@@](C)(O)[C@H]3C[C@@H]12
inactive: Potency [1] | Potency [2] | Potency [3] | Potency [4] | Potency [5] | Potency [6] | Potency [7] | outcome [10] | Potency [11] | Potency [12] | outcome [13] | Potency [14] | outcome [15] | outcome [16]

C[C@]12CC[C@H]3[C@@H](CC[C@@]45O[C@@H]4C(O)=C(C#N)C[C@]35C)[C@@H]1CC[C@@H]2O
inactive: Potency [1] | Potency [2] | Potency [3] | Potency [4] | Potency [5] | Potency [6] | Potency [7] | outcome [8] | Potency [9] | outcome [10] | Potency [11] | Potency [12] | outcome [13] | Potency [14] | outcome [15] | outcome [16]

Nc1ccccc1C(=O)O
inactive: Potency [1] | Potency [2] | Potency [3] | Potency [4] | Potency [17] | outcome [18] | Potency [5] | Potency [6] | Potency [7] | outcome [8] | Potency [9] | Potency [19] | activity change, positive = activation ([20]; at 42.5 µM (top of the series)) 5.44% | activity change, positive = activation ([20]; at 92.4 µM (top of the series)) 6.82% | outcome [10] | Potency [11] | Potency [12] | Potency [14] | outcome [15] | outcome [16]

O=Cc1cccc(Oc2ccccc2)c1
inactive: Potency [1] | Potency [2] | Potency [3] | Potency [4] | Potency [5] | Potency [6] | Potency [7] | outcome [8] | Potency [9] | outcome [10] | Potency [11] | Potency [12] | Potency [14] | outcome [15] | outcome [16]

Cc1cc(-c2cc(C)c(N)c(C)c2)cc(C)c1N
inactive: Potency [1] | Potency [2] | Potency [3] | Potency [4] | Potency [6] | outcome [8] | Potency [9] | outcome [10] | Potency [11] | Potency [12] | outcome [13] | Potency [14] | outcome [15] | outcome [16]

C=C(C)CCl
inactive: Potency [1] | Potency [2] | Potency [3] | Potency [4] | activity change, negative = cytotoxicity [6] -1.52% [at 6.97 µM] | Potency [7] | outcome [8] | Potency [9] | outcome [10] | Potency [11] | Potency [12] | Potency [14] | activity change, negative = cytotoxicity [15] 7.57% [at 6.97 µM] | outcome [16]

Reference: PubChem BioAssay (Tox21)
